Compounds with a hit are over-represented: about 1.1% of the library has one in this group of screens.
VACV mCherry inh – qHTS for Stage-Specific Inhibitors of Vaccinia Orthopoxvirus: mCherry Reporter Primary qHTS | Vaccinia virus mCherry reporter infection, fluorescence | Potency, µM (top dose mostly 36.5 µM), inactives show top-dose activity change, negative = inhibition, usual class: inhibitors | actives 0.63% (n = 310,000) | AID 720579, 2013; calls by dose curve; tested in A549 cells; further: nearly all actives have a fitted effect of over 35% in size
VACV Venus inh – qHTS for Stage-Specific Inhibitors of Vaccinia Orthopoxvirus: Venus Reporter Primary qHTS; Vaccinia virus Venus reporter expression, fluorescence; actives 0.46% (n = 330,000); Potency, µM (doses to about 36.5 µM), for the others: top-dose activity change, negative = inhibition, usual class: inhibitors; calls by dose curve; tested in A549 cells; further: nearly all actives have a fitted effect of over 30% in size
AmpC inh detg – qHTS Inhibitors of AmpC Beta-Lactamase (assay with detergent); P00811; AmpC hydrolysis of nitrocefin, absorbance 480 nm, 0.01% Triton; Potency, µM (series often up to 114 µM), without a hit: at the top dose activity change, negative = inhibition, most hits filed as inhibitors; actives 0.041% (n = 370,000); AID 485294, 2010;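 further: 0% = no-compound wells and -100% = no-enzyme wells; nearly all actives have a fitted effect of over 25% in size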
Target sequence (P00811 whole entry, looked up): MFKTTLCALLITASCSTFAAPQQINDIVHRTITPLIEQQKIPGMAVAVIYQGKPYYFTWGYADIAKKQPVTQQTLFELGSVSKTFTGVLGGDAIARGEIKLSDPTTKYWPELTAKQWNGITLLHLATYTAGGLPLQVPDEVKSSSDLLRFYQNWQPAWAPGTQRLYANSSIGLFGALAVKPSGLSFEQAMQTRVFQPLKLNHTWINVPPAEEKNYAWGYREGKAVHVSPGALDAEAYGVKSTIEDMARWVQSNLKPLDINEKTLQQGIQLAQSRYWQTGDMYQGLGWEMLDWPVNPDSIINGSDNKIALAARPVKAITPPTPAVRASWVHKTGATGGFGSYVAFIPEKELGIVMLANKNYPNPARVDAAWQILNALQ
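20 mM phosphate pH 7.0 + 0.01% (detergent screen) or 0.0001% Triton X-100; 5.3 nM AmpC reagent; cpd preinc 15 min RT; nitrocefin (800 uM stock) to start; A480 q20 s × 4 min; Activity was normalised to no-enzyme and no-compound control wells.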
AmpC inh no detg – qHTS Inhibitors of AmpC Beta-Lactamase (assay without detergent). AID 485341, 2010. AmpC nitrocefin hydrolysis, absorbance 480 nm, 0.0001% Triton. Potency, µM (titrated, usually from 57.1 µM), for inactives: at the highest dose activity change, negative = inhibition, actives largely listed as inhibitors. P00811. actives 0.52% (n = 330,000);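 further: plate controls were no compound for no effect and no enzyme for full effect; nearly all actives have a fitted effect of over 20% in size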
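AmpC (5.3 nM in the dispensed reagent) in 20 mM phosphate pH 7.0 with 0.01% (detergent screen) or 0.0001% Triton X-100 was preincubated with compounds for 15 min at room temperature. Nitrocefin was then added from an 800 uM solution, and hydrolysis was followed at 480 nm.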
* marks the source's active call; other numbers are inactive results; [ ] = another dose, or the depositor's remark. Unless noted, the call rests on the fitted dose curve; in most records, active means well fitted curve in the direction sought with a large enough effect; inconclusive means small, poorly fitted or top-dose-only effect, or another doubt; inactive means no such curve, though single readings can be large; an effect the other way counts as inactive or inconclusive. Unless noted, on the % scale 0 is the no-effect control and ±100 the full control effect; potency means the concentration at half of the fitted maximal effect.

Screening O=C(NCc1cccnc1)/C(=C\c1ccc(-c2ccc(Br)cc2)o1)S(=O)(=O)c1ccccc1 returned VACV mCherry inh inconclusive, VACV Venus inh 10µM*, AmpC inh detg 2% and AmpC inh no detg -4%.
`O=C(NC(=S)N1CCN(c2ccc(C(F)(F)F)cc2[N+](=O)[O-])CC1)c1cccs1` gave VACV mCherry inh -14%, VACV Venus inh -23%, AmpC inh detg -1% and AmpC inh no detg 14µM*.
For C=CC[C@@H](CC(=O)N[C@H](CO)Cc1ccccc1)C(=O)N[C@H](COC(=O)[C@@H](CC=C)CC(=O)OC(C)(C)C)Cc1c[nH]c2ccccc12 the results were VACV mCherry inh 22µM*, VACV Venus inh 13µM* and AmpC inh no detg -4%.
`COc1cc(CN2CCOc3ccc(CN4CCN(CCO)CC4)cc3C2)ccc1F` gave VACV mCherry inh -15% and VACV Venus inh -4%.
For O=C(Nc1nc2ccccc2s1)Nc1ccc(F)cc1F the results were VACV mCherry inh -9%, VACV Venus inh -5%, AmpC inh detg 2% and AmpC inh no detg -37%.
C#CC(=O)N(c1ccc(OC)cc1OC)C(C(=O)NC1CCCC1)c1cccs1 (stereo not drawn) was read as VACV mCherry inh 10µM*, VACV Venus inh 10µM*, AmpC inh detg -4% and AmpC inh no detg 10%.
Screening COc1ccc(COc2ccsc2C(=O)Nc2ccc(Cl)cc2)cc1 returned AmpC inh detg 0% and AmpC inh no detg 0.35µM*.
`O=C(NCC1(N2CCOCC2)CCCCC1)c1cnn(-c2nccc(-c3ccco3)n2)c1C1CC1` gave VACV mCherry inh -7% and VACV Venus inh 0%.
Screening O=C1/C(=C\c2cc([N+](=O)[O-])ccc2O)SC(=S)N1Cc1ccc(Cl)cc1 returned AmpC inh detg 3% and AmpC inh no detg 3.5µM*.
`COc1ccc(-n2c(CNC(=O)c3ccccc3C(F)(F)F)nnc2SC)cc1` gave VACV mCherry inh -3% and VACV Venus inh 3%.
Cc1c(O)nc(SCC(=O)Nc2ccc3c4c(cccc24)CC3)n(-c2ccc(F)cc2)c1=O was read as VACV mCherry inh -16%, VACV Venus inh 4%, AmpC inh detg -3% and AmpC inh no detg 28µM*.
Cc1ccc(C(=O)NC(NC(=S)Nc2ccc(S(N)(=O)=O)cc2)C(Cl)(Cl)Cl)cc1 (stereo not drawn) was read as VACV mCherry inh -29%, VACV Venus inh -22%, AmpC inh detg inconclusive and AmpC inh no detg -28%.
Screening Cc1ccc(-c2nc(NC(=O)c3nn(C)cc3[N+](=O)[O-])sc2C)cc1C returned VACV mCherry inh 10µM*, VACV Venus inh 13µM*, AmpC inh detg -3% and AmpC inh no detg 12%.
For Cc1ccc(S(=O)(=O)N2CCC(C(=O)N[C@@H](C)C(=O)Nc3ccc(F)cc3)CC2)cc1 the results were VACV mCherry inh 0%, VACV Venus inh -24%, AmpC inh detg -9% and AmpC inh no detg 23%.
CCC(=O)N1CCN(c2ccc(NC(=O)c3ccc([N+](=O)[O-])o3)cc2)CC1 was read as VACV mCherry inh inconclusive, VACV Venus inh inconclusive, AmpC inh detg 2% and AmpC inh no detg -11%.
CCc1nc(N)nc(N)c1-c1ccc(N(C)Cc2ccccc2)c([N+](=O)[O-])c1 was read as VACV mCherry inh inconclusive and VACV Venus inh 1µM*.
Screening COc1ccc(C(=O)C[n+]2cc(Br)cc(Br)c2)cc1 returned VACV mCherry inh -2% and VACV Venus inh -19%.
`CC(C)c1c(C(=O)NCC(C)(C)N2CCOCC2)cnn1-c1nccc(-c2cccs2)n1` gave VACV mCherry inh -26% and VACV Venus inh -14%.
Screening COc1ccc(O)c(/C=N/NC(=O)c2ccc(N3CCCC3=O)cc2)c1 returned VACV mCherry inh 2.8µM*, VACV Venus inh inconclusive, AmpC inh detg -13% and AmpC inh no detg 4%.
CC(C)(C)c1ccc(C(=O)NNc2cc(N3CCCCC3)nc(N3CCCCC3)n2)cc1 was read as AmpC inh detg -1% and AmpC inh no detg 0.16µM*.
O=C(Nc1ccccc1O)c1c(O)c2c([nH]c1=O)CCCC2 was read as VACV mCherry inh 18µM*, VACV Venus inh inconclusive, AmpC inh detg -5% and AmpC inh no detg -31%.
`NC(=S)N/N=C/c1ccccc1OCc1cccc(Cl)c1` gave VACV mCherry inh 1.8µM*, VACV Venus inh 2µM*, AmpC inh detg inconclusive and AmpC inh no detg -55%.
`Cc1ccc(CCNC(=O)C2CCN(S(=O)(=O)c3c(C)nn(C)c3C)CC2)cc1` gave VACV mCherry inh 1%, VACV Venus inh -5%, AmpC inh detg inconclusive and AmpC inh no detg 2.5µM*.
For CCOc1ccc(OCc2ccc(C(=O)N/N=C(\C)c3ccccn3)cc2)cc1 the results were VACV mCherry inh 1.8µM*, VACV Venus inh inconclusive, AmpC inh detg inconclusive and AmpC inh no detg -4%.
For CCN1CCc2c(sc(NC(=O)CSc3ccccc3)c2-c2nc3ccccc3s2)C1 the results were VACV mCherry inh -20%[7.34 µM], VACV Venus inh -20%[7.34 µM] and AmpC inh detg 0%.
Screening CCc1ccccc1NC(=O)CNC(=O)CCc1nc2sc3c(c2c(=O)[nH]1)CCCC3 returned VACV mCherry inh -6%, VACV Venus inh -19%, AmpC inh detg inconclusive and AmpC inh no detg 32µM*.
`COc1ccc(C(=O)/C=C/c2ccc(N3CCCCC3)c([N+](=O)[O-])c2)c(OC)c1` gave VACV mCherry inh 11µM*, VACV Venus inh inconclusive, AmpC inh detg -4% and AmpC inh no detg -10%.
`COc1ccccc1-c1oc2ccccc2c1-c1ccc2c(c1)OCO2` gave VACV mCherry inh -4%, VACV Venus inh -10%, AmpC inh detg 4% and AmpC inh no detg -23%.
`COc1ccc(-n2ccc(=O)c(C(=O)Nc3ccc(S(=O)(=O)Nc4nccs4)cc3)n2)cc1` gave VACV mCherry inh 4%[7.34 µM], VACV Venus inh 0%[7.34 µM], AmpC inh detg 50µM* and AmpC inh no detg -30%.
